Test results taken from the supplement of paper PMC11732987, “Enantioselective OTUD7B fragment discovery through chemoproteomics screening and high-throughput optimisation” (Communications Chemistry, 2025).

How the values were obtained:
Assay in all cases: log2 ratio of Biotin-Ahx-Ub-VS probe labelling (fragment/DMSO); higher = less target engagement (more negative = stronger competition), active = hit call of the paper (q ≤ 0.05, log2 ratio ≤ -1)
Conditions in all cases: compound concentration: 200 uM; treatment time: 3 h
OTUD6B = biological target: T1, OTUD6B (UniProt Q8N6M0)
T1 sequence (whole entry): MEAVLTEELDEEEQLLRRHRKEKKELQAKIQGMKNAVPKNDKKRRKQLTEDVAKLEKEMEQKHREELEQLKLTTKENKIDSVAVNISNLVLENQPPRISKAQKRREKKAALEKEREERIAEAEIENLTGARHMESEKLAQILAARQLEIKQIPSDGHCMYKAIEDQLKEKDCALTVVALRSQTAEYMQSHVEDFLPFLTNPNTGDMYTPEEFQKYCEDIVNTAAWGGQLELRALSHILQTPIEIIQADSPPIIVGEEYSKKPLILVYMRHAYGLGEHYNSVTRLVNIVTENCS
Summary of the method: (§1)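 HEK293T lysate (495 µg per sample, in Tris/CHAPS/IGEPAL buffer with protease inhibitors) was treated in triplicate with fragment at 200 µM or with DMSO for 3 h. It was then treated with Biotin-Ahx-Ub-VS (0.5 µM final) for 1 h. Labelled DUBs were NeutrAvidin-enriched, digested with LysC and trypsin, and run by diaPASEF LC-MS/MS. Spectronaut label-free quantities were global-median-normalised. Values are average log2 ratios fragment/DMSO by unpaired t-test, using proteins with ≥2 unique peptides.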

OTUD7B = biological target: T2, OTUD7B (UniProt Q6GQQ9)
T2 sequence (whole entry): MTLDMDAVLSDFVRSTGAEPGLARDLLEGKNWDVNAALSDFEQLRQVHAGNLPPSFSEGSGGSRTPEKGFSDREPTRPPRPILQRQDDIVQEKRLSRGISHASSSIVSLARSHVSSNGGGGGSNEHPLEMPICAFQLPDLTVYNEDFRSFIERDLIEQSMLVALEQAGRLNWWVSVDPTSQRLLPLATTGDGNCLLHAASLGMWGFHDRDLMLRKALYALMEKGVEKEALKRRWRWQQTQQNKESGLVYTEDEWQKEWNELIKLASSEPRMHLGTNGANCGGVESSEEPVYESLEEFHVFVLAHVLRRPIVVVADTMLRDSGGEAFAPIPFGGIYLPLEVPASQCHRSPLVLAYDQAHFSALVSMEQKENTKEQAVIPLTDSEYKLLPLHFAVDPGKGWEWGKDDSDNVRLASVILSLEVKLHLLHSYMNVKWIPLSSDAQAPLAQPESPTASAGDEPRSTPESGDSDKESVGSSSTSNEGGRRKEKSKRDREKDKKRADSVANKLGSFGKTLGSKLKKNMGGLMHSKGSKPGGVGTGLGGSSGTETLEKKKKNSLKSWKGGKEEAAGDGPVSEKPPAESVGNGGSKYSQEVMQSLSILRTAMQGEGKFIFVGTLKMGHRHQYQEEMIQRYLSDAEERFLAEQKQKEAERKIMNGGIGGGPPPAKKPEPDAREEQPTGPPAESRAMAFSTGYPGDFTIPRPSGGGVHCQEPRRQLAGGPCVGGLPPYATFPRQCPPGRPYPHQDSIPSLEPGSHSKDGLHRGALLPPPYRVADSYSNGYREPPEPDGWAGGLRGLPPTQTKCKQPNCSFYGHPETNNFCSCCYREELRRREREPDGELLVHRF
Summary of the method: as §1

PRPF8 = PRPF8 (UniProt Q6P2Q9)
Summary of the method: as §1

PSMD7 = biological target: T3, PSMD7 (UniProt P51665)
T3 sequence (whole entry): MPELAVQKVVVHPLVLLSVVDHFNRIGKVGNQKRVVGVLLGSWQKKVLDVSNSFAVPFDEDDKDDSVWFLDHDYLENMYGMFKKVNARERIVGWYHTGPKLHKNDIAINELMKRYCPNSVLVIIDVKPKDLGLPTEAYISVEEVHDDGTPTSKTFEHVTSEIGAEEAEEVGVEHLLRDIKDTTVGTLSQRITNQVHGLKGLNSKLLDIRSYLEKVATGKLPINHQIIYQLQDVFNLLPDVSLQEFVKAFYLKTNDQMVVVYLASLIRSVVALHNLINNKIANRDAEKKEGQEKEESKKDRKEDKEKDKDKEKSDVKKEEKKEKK
Summary of the method: as §1

UCHL1 = UCHL1 (UniProt P09936)
UCHL1, sequence (P09936 whole entry, looked up): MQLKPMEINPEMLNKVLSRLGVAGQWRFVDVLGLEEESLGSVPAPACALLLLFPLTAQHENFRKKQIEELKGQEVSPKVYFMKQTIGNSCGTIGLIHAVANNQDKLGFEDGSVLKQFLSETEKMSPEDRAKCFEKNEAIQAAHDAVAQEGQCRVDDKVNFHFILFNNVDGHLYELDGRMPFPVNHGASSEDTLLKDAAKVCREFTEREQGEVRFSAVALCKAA
Summary of the method: as §1

UCHL3 = biological target: T4, UCHL3 (UniProt P15374)
T4 sequence (whole entry): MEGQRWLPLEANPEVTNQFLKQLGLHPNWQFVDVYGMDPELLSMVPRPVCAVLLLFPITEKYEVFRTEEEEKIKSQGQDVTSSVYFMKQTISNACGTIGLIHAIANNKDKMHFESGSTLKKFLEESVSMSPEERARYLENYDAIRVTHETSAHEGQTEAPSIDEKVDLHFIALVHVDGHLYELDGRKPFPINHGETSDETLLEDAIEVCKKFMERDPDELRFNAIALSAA
Summary of the method: as §1

UCHL5 = biological target: T5, UCHL5 (UniProt Q9Y5K5)
T5 sequence (whole entry): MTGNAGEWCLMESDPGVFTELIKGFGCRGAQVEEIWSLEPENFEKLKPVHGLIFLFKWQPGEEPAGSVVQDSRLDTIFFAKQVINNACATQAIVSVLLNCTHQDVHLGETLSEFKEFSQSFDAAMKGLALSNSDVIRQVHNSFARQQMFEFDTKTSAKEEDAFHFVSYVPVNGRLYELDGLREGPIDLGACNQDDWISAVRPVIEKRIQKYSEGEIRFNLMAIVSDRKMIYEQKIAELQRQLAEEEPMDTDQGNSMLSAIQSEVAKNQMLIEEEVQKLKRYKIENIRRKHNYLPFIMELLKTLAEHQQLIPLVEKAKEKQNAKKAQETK
Summary of the method: as §1

USP10 = USP10 (UniProt Q14694)
USP10, sequence (Q14694 whole entry): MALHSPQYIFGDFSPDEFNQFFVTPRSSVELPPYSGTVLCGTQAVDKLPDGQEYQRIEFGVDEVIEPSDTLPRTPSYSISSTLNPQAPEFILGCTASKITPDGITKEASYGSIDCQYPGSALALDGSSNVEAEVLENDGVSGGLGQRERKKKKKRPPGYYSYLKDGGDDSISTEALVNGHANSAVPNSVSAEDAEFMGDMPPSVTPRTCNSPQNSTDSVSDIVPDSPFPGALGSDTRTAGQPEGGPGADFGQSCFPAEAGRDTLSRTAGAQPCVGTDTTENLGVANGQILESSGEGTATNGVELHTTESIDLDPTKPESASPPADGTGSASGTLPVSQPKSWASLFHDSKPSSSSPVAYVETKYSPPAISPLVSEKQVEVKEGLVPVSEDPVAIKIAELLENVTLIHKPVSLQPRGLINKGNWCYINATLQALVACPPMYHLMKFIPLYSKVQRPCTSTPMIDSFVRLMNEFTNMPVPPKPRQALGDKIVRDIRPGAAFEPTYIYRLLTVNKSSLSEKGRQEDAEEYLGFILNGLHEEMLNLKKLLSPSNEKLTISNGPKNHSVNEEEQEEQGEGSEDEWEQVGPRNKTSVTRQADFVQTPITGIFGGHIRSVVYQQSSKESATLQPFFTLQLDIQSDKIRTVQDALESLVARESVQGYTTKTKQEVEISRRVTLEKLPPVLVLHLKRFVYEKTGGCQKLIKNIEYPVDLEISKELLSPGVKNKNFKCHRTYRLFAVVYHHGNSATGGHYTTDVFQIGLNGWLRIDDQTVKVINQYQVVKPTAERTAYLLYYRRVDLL
Summary of the method: as §1

USP15 = biological target: T6, USP15 (UniProt Q9Y4E8)
T6 sequence (whole entry): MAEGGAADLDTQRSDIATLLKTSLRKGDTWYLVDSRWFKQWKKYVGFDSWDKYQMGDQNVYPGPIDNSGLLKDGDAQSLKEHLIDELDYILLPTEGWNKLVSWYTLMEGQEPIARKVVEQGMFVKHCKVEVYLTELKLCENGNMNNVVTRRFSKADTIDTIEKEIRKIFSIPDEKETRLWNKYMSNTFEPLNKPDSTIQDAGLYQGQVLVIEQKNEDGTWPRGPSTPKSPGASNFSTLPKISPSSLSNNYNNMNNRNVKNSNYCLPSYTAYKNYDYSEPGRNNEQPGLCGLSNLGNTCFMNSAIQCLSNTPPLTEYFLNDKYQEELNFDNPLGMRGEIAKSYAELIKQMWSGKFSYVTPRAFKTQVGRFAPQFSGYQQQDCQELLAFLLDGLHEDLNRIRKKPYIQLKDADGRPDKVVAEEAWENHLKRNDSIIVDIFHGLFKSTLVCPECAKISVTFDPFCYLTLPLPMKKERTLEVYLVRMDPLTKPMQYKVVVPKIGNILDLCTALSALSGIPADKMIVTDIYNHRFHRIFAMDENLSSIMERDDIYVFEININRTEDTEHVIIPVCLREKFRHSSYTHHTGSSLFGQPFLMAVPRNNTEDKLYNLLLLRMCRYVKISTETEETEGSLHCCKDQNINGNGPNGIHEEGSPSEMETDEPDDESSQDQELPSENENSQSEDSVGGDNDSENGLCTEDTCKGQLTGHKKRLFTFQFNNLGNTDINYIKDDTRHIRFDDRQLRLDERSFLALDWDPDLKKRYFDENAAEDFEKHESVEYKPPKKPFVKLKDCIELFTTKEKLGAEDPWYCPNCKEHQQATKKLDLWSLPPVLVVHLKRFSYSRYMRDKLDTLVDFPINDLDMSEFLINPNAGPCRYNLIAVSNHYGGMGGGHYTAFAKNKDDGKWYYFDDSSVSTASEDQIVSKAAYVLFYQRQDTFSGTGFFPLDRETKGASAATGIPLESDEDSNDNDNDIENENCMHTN
Summary of the method: as §1

USP16 = USP16 (UniProt Q9Y5T5)
USP16, sequence (Q9Y5T5 whole entry, looked up): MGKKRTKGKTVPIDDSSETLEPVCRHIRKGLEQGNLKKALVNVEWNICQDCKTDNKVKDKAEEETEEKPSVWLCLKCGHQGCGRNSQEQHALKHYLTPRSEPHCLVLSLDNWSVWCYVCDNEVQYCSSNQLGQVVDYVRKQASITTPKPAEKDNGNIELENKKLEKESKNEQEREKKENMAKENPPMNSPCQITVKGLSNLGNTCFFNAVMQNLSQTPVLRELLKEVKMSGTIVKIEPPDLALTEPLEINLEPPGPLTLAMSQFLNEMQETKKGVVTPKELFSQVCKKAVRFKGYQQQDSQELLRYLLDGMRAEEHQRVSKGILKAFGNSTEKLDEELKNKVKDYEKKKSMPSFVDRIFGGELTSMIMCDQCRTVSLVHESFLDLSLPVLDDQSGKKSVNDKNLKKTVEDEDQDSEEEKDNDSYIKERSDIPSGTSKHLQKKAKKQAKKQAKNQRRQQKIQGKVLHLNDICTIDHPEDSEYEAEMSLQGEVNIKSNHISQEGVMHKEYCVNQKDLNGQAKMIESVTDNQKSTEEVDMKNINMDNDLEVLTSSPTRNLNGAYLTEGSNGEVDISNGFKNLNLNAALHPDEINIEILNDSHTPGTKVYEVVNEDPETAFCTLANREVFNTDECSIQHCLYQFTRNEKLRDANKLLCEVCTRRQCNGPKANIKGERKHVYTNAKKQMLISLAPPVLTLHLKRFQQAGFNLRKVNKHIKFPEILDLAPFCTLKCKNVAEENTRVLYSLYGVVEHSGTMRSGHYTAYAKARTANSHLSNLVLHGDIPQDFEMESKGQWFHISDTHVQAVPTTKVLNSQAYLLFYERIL
Summary of the method: as §1

Measured: log2 ratio of Biotin-Ahx-Ub-VS probe labelling

O=C(CCl)N[C@H]1CCS(=O)(=O)c2ccccc21
active: OTUD7B -1.71 | UCHL1 -1.5
inactive: OTUD6B -0.0586 | PRPF8 0.0359 | PSMD7 -0.0772 | UCHL3 0.351 | UCHL5 -0.0806 | USP10 -0.109 | USP15 -0.195 | USP16 -0.601
